# Screening data deposited in PubChem by National Center for Advancing Translational Sciences (NCATS).
# SARS PLpro yeast – inhibitors of SARS-CoV papain-like protease in yeast; S. cerevisiae expressing SARS-CoV PLpro, growth rescue; Potency, µM (series often up to 32.9 µM), inactives show top-dose activity, positive = growth rescue, actives largely listed as activators; 0.19% of 330,000 active; AID 485353; calls by dose curve; note: 0% is about no effect; nearly all actives have a fitted effect of over 55% in size
# Pf growth 48h – P. falciparum growth inhibition at 48 hours (one generation); P. falciparum luciferase growth in erythrocytes, 48 h; Potency, µM (series often up to 28.7 µM), for the others: top-dose activity change, negative = inhibition, actives largely listed as inhibitors; 5.9% of 310,000 active; AID 504832; note: % is set by controls: 0 for no effect and ±100 for the full control effect
#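 First compound was added to culture medium, then infected red cells at 0.1% parasitemia and 2% hematocrit (final). After incubation at 37 C under 5% CO2, luciferase detection reagent was dispensed and light output recorded.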
# Pf growth 96h – P. falciparum growth inhibition at 96 hour, primary screen for plastid delayed-death inhibitors | P. falciparum luciferase reporter growth, 96 h | Potency, µM (highest dose often 28.7 µM), without a hit: at the highest dose activity change, negative = inhibition, usual class: inhibitors | 6.9% of 320,000 active; note: % is set by controls: 0 for no effect and ±100 for the full control effect
#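 96 h incubation, 37 C, 5% CO2, of luciferase-reporter P. falciparum-infected RBCs (2% hematocrit, 0.05% parasitemia final) with test compounds; endpoint luminescence.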
# Sm TGR block – S. mansoni TGR enzyme inhibition; Q962Y6; purified TGR, DTNB reduction, TNB absorbance 405 nm; Potency, µM (highest dose often 114 µM), for inactives: at the highest dose activity change, negative = inhibition, most hits filed as inhibitors; 3% of 360,000 active; note: % is set by controls: 0 for no effect and ±100 for the full control effect; nearly all actives have a fitted effect of over 60% in size
#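 Kinetic colorimetric format: TGR-catalysed, NADPH-driven DTNB reduction monitored via TNB absorbance. Enzyme dispensed at 20 nM; compound exposure 15 min at room temperature before reaction start.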
# The depositor's hits bear a star; i = inactive; ? = inconclusive; . = not tested or not shown; [ ] = another dose, or the depositor's remark. Shown are actives, neighbours in structure and some others; about 12% of the full set was active somewhere. Unless noted, calls come from the whole dose curve; as a rule, active = well fitted curve in the direction sought with a large enough effect; inconclusive = small, poorly fitted or top-dose-only effect, or another doubt; inactive = no such curve, though single readings can be large; an effect the other way counts as inactive or inconclusive. Potency is the fitted concentration of half-maximal effect.
SMILES,SARS PLpro yeast,Pf growth 48h,Pf growth 96h,Sm TGR block
CCOC(=O)C1CCN(S(=O)(=O)c2cc(-c3onc(C)c3C)ccc2OC)CC1,.,.,.,6%
COc1ccc(OCC(=O)Nc2ccc(N3CCN(C(=O)c4ccco4)CC3)cc2)cc1,-2%,0%,20%,-1%
COc1ccc(N2CCN(C(=O)COC(=O)COc3cccc(C(F)(F)F)c3)CC2)cc1,2%,-14%,-26%,-11%
COc1ccc(CNC(=O)CN2C(=O)COc3ccc(S(=O)(=O)Nc4ccccc4)cc32)cc1,.,.,.,3%
COc1ccc(S(=O)(=O)N(C)C)cc1NC(=O)CN1C(=O)NC2(CCCC2)C1=O,3%,7%,4%,-2%
CCCC[N+]12CCC(CC1)C(C(=O)c1cccs1)C2 (stereo unspecified),1%,10µM*,2.6µM*,?
O=C(Nc1ccccc1N1CCCCC1)C1CCN(S(=O)(=O)c2cccc(C(F)(F)F)c2)CC1,-3%,8.3µM*,?,4%
O=C(Nc1ccc(Oc2ccccc2)nc1)C1CCCCN1Cc1ccc(O)cc1 (stereo unspecified),0%,?,?,32µM*
O=C(CCS(=O)(=O)c1ccccc1)N(Cc1cccnc1)c1nc2c(Cl)cccc2s1,.,.,.,1.6µM*
COc1ccc2nc3oc(C(=O)N4CCN(c5cccc(Cl)c5)CC4)cc3cc2c1,0%,?,0%,3%
COc1ccc(CN2CCOCC2)cc1OC,-12%,.,1%,-7%
COc1ccc(CCNC(=O)C(=O)NCC(c2ccco2)S(=O)(=O)c2ccccc2)cc1 (stereo unspecified),.,.,.,-22%
Cc1cc(C)c(NC(=O)C2CCN(c3cnccn3)CC2)c(C)c1,-20%,6%,13µM*,-2%
CCCC1=[N+](CC(=O)c2ccc(C)cc2)CCn2cccc21,13%,10µM*,?,-28%
Cc1ccc(Nc2nc(N3CCOCC3)c3ccccc3n2)cc1,-21%,.,10µM*,18%[11.4 µM]
CCOC(=O)N1CCc2c(sc3c2c(=O)n(Cc2ccccc2)c(=O)n3CC(=O)Nc2ccc(C)cc2C)C1,.,.,.,17%
CC(C)[C@H](NC(=O)[C@@H]1Cc2ccccc2CN1)C(=O)Nc1ccc2c(c1)OCO2,-4%,?,?,-18%
Cc1ccc(NC(=O)C2CC2C)cc1S(=O)(=O)N1CCOCC1 (stereo unspecified),-15%,?,?,7%
Cc1ccc(OCC(O)CNC2CCCC2)c(C)c1 (stereo unspecified),-3%,?,13µM*,-8%
CCN(CC)S(=O)(=O)c1ccc2oc(C(=O)NCc3ccccc3OC)c(C)c2c1,.,.,.,-1%
CC(C)C[C@@H](CO)N(Cc1ccccc1)S(=O)(=O)N(Cc1ccccc1)[C@H](CO)CC(C)C,-16%,4.7µM*,?,?
C=CCn1c(SCC(=O)Nc2cc(C)nn2-c2ccccc2)nnc1C1CCCCC1,3%,-15%,12µM*,1%
Oc1ccc(/C=N\Nc2nncc(-c3ccccc3)n2)cc1,4%,?,2.3µM*,4%
Cc1ccc(S(=O)(=O)N2CCOCC2)cc1C(=O)Nc1ccc(-c2cn3ccsc3n2)cc1,0%,9.3µM*,-11%,2%
C[C@H]1c2cccc(O)c2C(O)=C2C(=O)C3(O)C(O)=C(C(N)=O)C(=O)[C@@H](N(C)C)[C@@H]3[C@@H](O)[C@@H]21 (stereo partly specified),.,4.7µM*,0.37µM*,?
SMILES,SARS PLpro yeast,Pf growth 48h,Pf growth 96h,Sm TGR block
COc1cccc(-c2nc3c(c(SCc4ccccc4)n2)Cc2c(CO)cnc(C)c2O3)c1,.,.,.,-19%
COC(=O)c1cc(OC)c(OC)cc1NC(=O)c1ccco1,0%,-19%,-35%,0%
Oc1c(/C=N/Nc2cccc3cccnc23)ccc2ccccc12,5%,5.9µM*,9%,-2%
C(#Cc1ccccc1)C[N+]1(CC#Cc2ccccc2)CCCC1,-9%,2.3µM*,?,-19%
CCCCCC#CCC#CCC#CCC#CCCCC(=O)O,-3%,0%,-5%,20µM*
CC(C)c1ccc(/C=C/C(=O)NC(=S)NN2CCOCC2)cc1,18%,10%,12µM*,-6%
O=C(c1cccs1)N1N=C(c2ccc(O)cc2)CC1c1ccccc1 (stereo unspecified),11%,?,?,6%
O=C(c1cccc(S(=O)(=O)N2CCCCC2)c1)N1CCc2ccccc21,5%,11%,1.2µM*,-1%
COc1ccccc1N1CCN(C(=O)Cc2c(C(=O)O)[nH]c3ccc(Cl)cc23)CC1,0%,10µM*,i,-4%
CC(C)[C@H](Nc1ccc(S(=O)(=O)N2CCOCC2)cc1[N+](=O)[O-])C(=O)OCC(N)=O,-6%,-7%,23%,5%
Cc1ccc(C)c(S(=O)(=O)N2CCN(C(=O)c3cc(-c4cccs4)nn3-c3ccccc3)CC2)c1,1%,7.4µM*,13µM*,1%
Cc1cccc(N(Cc2ccccc2)C(=O)CN2C(=O)NC3(CCCC3)C2=O)c1,-2%,?,?,-10%
COc1cccc(N2CCN(S(=O)(=O)c3cc4c(cc3Cl)NC(=O)CO4)CC2)c1,1%,23%,?,2%
COc1ccc(NC(=O)COc2cccc(-n3cnnn3)c2)cc1,0%,29%,10µM*,8%
COc1ccc(OC)c(NC(=O)Cn2nc(C)c3ccccc3c2=O)c1,4%,2%,?,3%
CCOC(=O)c1ccc(Cl)c(NC(=O)c2ccc(-c3ccccc3)cc2)c1,6%,32%,0%,3%
CCOc1ccc(NC(=O)CN2CCN(CC(=O)Nc3ccc(C(N)=O)cc3)CC2)cc1,2%,-20%,6%,?
CCN(CC)S(=O)(=O)c1ccc2oc(C(=O)N3CCc4ccccc4C3)c(C)c2c1,2%,?,9.3µM*,0%
CCOc1cc(C#N)c(-n2nnc3c(sc4nc(C)cc(C)c43)c2=O)cc1OCC,.,.,.,0%
COC(=O)c1c(-c2ccc(OC)cc2)sc2ccccc12,2%,?,?,10%
O=C(Nc1ccccc1)C1=C[C@H](c2csc3ccccc23)C[C@H](OCCCCO)O1,-3%,?,8.3µM*,-23%
CCCn1c(NCc2ccccc2C)nc2ccccc21,.,.,.,0%
O=C1CN(C(=O)COC(=O)C2CCN(S(=O)(=O)c3ccccc3C(F)(F)F)CC2)c2ccccc2N1,1%,3.7µM*,.,1%
CC(=O)c1ccc(OCc2cc(C(=O)N3CCN4CCCC4C3)no2)cc1 (stereo unspecified),5%,-13%,1%,5%
COC(=O)C1=C(c2ccc(F)cc2OCc2ccccc2)C[C@@H]2CC[C@H]1N2C(=O)NCc1ccccc1OC,0%,6.6µM*,?,-1%
SMILES,SARS PLpro yeast,Pf growth 48h,Pf growth 96h,Sm TGR block
Cc1nnc(SCc2cnc(-c3ccc(C(C)C)cc3)s2)n1C,9%,250%,12µM*,3%
Cc1ccc(C(=O)c2oc3ccccc3c2NC(=O)C(C)Oc2ccccc2Cl)cc1 (stereo unspecified),.,.,.,12%
COc1ccc(CCNC(=O)C(=O)NCC(c2ccco2)S(=O)(=O)c2cccs2)cc1 (stereo unspecified),.,.,.,32µM*
C=C(C)CNC(=O)c1ccc(OC2CCN(S(=O)(=O)N(C)C)CC2)cc1,-2%,2%,13µM*,-22%
CCOC(=O)c1ccc(N2CN(CC)CNC2=S)cc1,10µM*,6%,0%,-2%
CC(C)(C)c1ccc(-n2ncc3c2CCCC3NC(=O)C2(C(N)=O)CC2)cc1 (stereo unspecified),3%,-14%,13µM*,1%
COCc1ccc(CN2CCCC(C(=O)c3sccc3C)C2)o1 (stereo unspecified),1%,14%,15µM*,-28%
COc1ccccc1S(=O)(=O)Cc1ccc(C(=O)N2CCN(c3ccc(C)cc3)C(C)C2)o1 (stereo unspecified),0%,12µM*,?,?
COCCNC(=S)N/N=C/c1c2ccccc2cc2ccccc12,-1%,6.6µM*,3.7µM*,-1%
